High-throughput results from PubChem.
Only a selection was taken, and hits are over-represented in it overall.
KDM4E inh: blocks human JMJD2E demethylase activity | B2RXH2 | JMJD2E catalytic domain, FDH-coupled NADH fluorescence (FDH is formaldehyde dehydrogenase) | Potency, µM (highest dose often 57.1 µM), without a hit: at the top dose activity change, negative = inhibition, actives largely listed as inhibitors | 230,000 tested, 1.6% active | AID 2147; active = well fitted inhibition curve with a large enough effect, not every such curve was filed as active; inconclusive = small, poorly fitted or top-dose-only effect, or another doubt; inactive = no such curve, though single readings can be large or run the other way;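 also: 0% = wells with enzyme and -100% = buffer wells without enzyme; nearly all actives have a fitted effect of over 50% in size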
Target sequence (B2RXH2 1-337 limits assumed): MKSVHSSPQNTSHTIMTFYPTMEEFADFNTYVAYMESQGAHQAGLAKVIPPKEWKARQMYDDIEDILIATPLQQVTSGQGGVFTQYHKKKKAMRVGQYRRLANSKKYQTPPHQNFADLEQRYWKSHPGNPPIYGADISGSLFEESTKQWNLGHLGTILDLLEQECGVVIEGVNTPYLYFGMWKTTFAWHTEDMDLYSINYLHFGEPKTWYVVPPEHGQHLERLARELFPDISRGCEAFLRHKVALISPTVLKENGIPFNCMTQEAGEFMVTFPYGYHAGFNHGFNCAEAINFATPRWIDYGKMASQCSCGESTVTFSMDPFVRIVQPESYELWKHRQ
PKM2 act: activators of human pyruvate kinase M2. P14618. purified PKM2, Kinase-Glo ATP luminescence, activation; response scale: 0% is enzyme alone, no compound. Potency, µM (doses to about 57.5 µM), for the others: at the highest dose activation, hits mostly activators. 260,000 tested, 0.34% active. AID 1631; also: nearly all actives have a fitted effect of over 55% in size
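Kinase-Glo luminescence reports ATP generated from ADP (0.1 mM) and PEP (0.5 mM) by purified hPK-M2 after 1 h at room temperature, pH 7.2 imidazole buffer; intermediate enzyme activity allows detecting inhibitors and activators.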
APEX1 inh: APE1 (human) endonuclease inhibition. recombinant APE1, TAMRA/BHQ-2 abasic DNA cleavage fluorescence. Potency, µM (top dose mostly 65.8 µM), without a hit: top-dose activity change, negative = inhibition, most hits filed as inhibitors. 350,000 tested, 0.35% active. AID 2517;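 also: plate controls were vehicle for no effect and reference inhibitor for full effect; nearly all actives have a fitted effect of over 55% in size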
Target sequence (P27695 whole entry, looked up): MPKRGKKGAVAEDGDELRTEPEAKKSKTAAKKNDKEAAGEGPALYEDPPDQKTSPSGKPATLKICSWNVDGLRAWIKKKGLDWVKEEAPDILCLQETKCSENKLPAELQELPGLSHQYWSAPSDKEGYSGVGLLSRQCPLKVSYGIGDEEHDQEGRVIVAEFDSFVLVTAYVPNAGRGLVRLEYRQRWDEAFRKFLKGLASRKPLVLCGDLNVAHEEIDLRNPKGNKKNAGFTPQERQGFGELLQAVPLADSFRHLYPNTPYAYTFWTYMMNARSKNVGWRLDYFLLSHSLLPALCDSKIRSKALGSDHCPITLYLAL
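Kinetic fluorescence read (525 ex/598 em nm, three reads 60 s apart) of AP-site incision; signal = third minus first read. Enzyme 0.75 nM, dual-labelled THF duplex 50 nM, compound preincubation 15 min RT.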
RECQ1 inh-1: inhibitors of human RECQ1 DNA helicase. P46063. RECQ1 DNA unwinding, red fluorescence kinetic read. Potency, µM (titrated, usually from 57.3 µM), without a hit: at the highest dose activity, negative = inhibition, hits mostly inhibitors. 240,000 tested, 0.54% active. AID 2549;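 also: plate controls were vehicle for no effect and no enzyme for full effect; nearly all actives have a fitted effect of over 30% in size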
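RECQ1T1 50 nM; forked duplex (20 bp + 30-nt ss tails) 200 nM, ATP 2 mM final; pH 8.0, 2 mM MgCl2, 2.5 ug/ml poly(dI-dC); 15 min compound preincubation; discontinuous kinetic read over 2 h at RT.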
BLM inh: blocks DNA unwinding by human BLM helicase; Potency, µM (highest dose often 56.1 µM), inactives show top-dose activity change, negative = inhibition, most hits filed as inhibitors; 350,000 tested, 0.2% active; recombinant BLM DNA unwinding, fluorescence dequenching; P54132;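 also: plate controls were vehicle for no effect and no enzyme for full effect; nearly all actives have a fitted effect of over 35% in size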
RECQ1 inh conf: confirmation of human RECQ1 helicase inhibitors | 610 tested, 28% active | shares compounds with RECQ1 inh-1 | RECQ1 helicase DNA unwinding, fluorescence | Potency, µM (series often up to 229 µM), inactives show at the top dose activity change, negative = inhibition, actives largely listed as inhibitors | AID 2708; also: nearly all actives have a fitted effect of over 45% in size
RECQ1 ADP FP: displaces ADP in a fluorescence polarization counter-screen for RECQ1 hits | shares compounds with RECQ1 inh-1 | ADP fluorescence polarization displacement counterscreen | Potency, µM (highest dose often 228 µM), for inactives: at the top dose activity change, negative = inhibition, usual class: inhibitors | 530 tested, 27% active | AID 2711; also: nearly all actives have a fitted effect of over 45% in size
RECQ1 inh-2: RECQ1 helicase inhibition confirmed, round 2. shares compounds with RECQ1 inh-1. recombinant RECQ1 DNA unwinding, red fluorescence. Potency, µM (top dose mostly 119 µM), inactives show at the highest dose activity, negative = inhibition, actives largely listed as inhibitors. 1,100 tested, 15% active. AID 504841; also: nearly all actives have a fitted effect of over 50% in size
Starred values were filed as active, the others as inactive; i = inactive; ? = inconclusive; / = no result shown; [ ] = remark or other dose. Unless noted, calls follow the shape of the dose curve; as a rule, active = well fitted curve in the direction sought with a large enough effect; inconclusive = small, poorly fitted or top-dose-only effect, or another doubt; inactive = no such curve, though single readings can be large; an effect the other way counts as inactive or inconclusive. Unless noted, % is scaled to controls: 0 for no effect and ±100 for the full control effect; potency is read from the fitted curve at half-maximal effect.

SMILES	KDM4E inh	PKM2 act	APEX1 inh	RECQ1 inh-1	BLM inh	RECQ1 inh conf	RECQ1 ADP FP	RECQ1 inh-2
CC(C)CC(=O)Nc1ccc(C(=O)Cn2nc(C(=O)O)c3ccccc3c2=O)cc1	2%	0%	5%	1%	-4%	5%	20%	/
C=CCN1C(=O)/C(=C/c2ccc(O)cc2)S/C1=N/c1nccs1	-4%	0%	1%	1%	-18%	/	/	/
N#Cc1c(-c2cccc(Cl)c2)no[n+]1[O-]	/	/	-7%	/	/	/	/	/
COc1ccc(-c2cc(C(=O)O)nc3ccc4ccccc4c23)cc1OC	?	2%	-2%	-7%	3%	/	/	/
CSc1ccccc1NC(=O)c1noc2c1CCC2	-6%	31%	35µM*	?	-4%	/	/	?
CN(C)c1ccc(C2C3=C(CCCC3=O)OC3=C2C(=O)CCC3)cc1	-15%	0%	7%	?	-14%	/	/	1%
Cc1ccc(Nc2nc(N)c([N+](=O)[O-])c(NCc3ccco3)n2)cc1C	7%	5%	-2%	35µM*	?	/	/	50µM*
COc1cccc(Cn2cnc3c(cnn3C(C)(C)C)c2=O)c1	/	/	-6%	/	/	/	/	/
O=C(Nc1ccc(Cl)c(Cl)c1)c1ccc(Cl)c(Cl)c1	47%	?	16%	i	-14%	/	/	/
COc1ccc2nc(-c3ccco3)c(-c3ccco3)nc2c1	?	17%	8.9µM*	?	13µM*	/	/	2%
Cc1ccc(OC2C(O)COC2/C=C/C#Cc2ccc(C(C)(C)C)cc2)cc1 (stereo not drawn)	/	/	14%[12.4 µM]	-3%[11.5 µM]	-5%[12.4 µM]	/	/	/
CC(C)(Oc1ccc(Cl)cc1)C(=O)NC1=NN(c2ccccc2)C(=O)C1	-5%	1%	10%	?	-6%	/	/	-20%
CN(C)CC/C=C1\c2ccccc2COc2ccc(CC(=O)O)cc21	/	/	/	/	-11%	/	/	/
CC(C)=C1C(=O)NN(c2ccc(C)c(Cl)c2)C1=O	2%	10%	-1%	?	-5%	/	/	-3%
Nc1ccc(-c2nc3ccc(N)cc3[nH]2)cc1	?	-6%	?	35µM*	-26%	/	/	?
CC(C)(C)n1ncc2c(=O)n(Cc3ccc(OC(F)(F)F)cc3)cnc21	/	/	3%	/	/	/	/	/
O=S(=O)(Nc1nc(-c2sccc2Cl)cs1)c1cc(Cl)ccc1Cl	-27%	0%	-1%	?	-14%	/	/	?
Nc1nc(-c2ccco2)cs1	5%	6%	-5%	-16%	-5%	/	/	/
CCC(=O)N(CCC(c1ccccc1)c1ccco1)Cc1cccs1 (stereo not drawn)	-3%	?	-1%	-19%	-7%	/	/	/
O=C(CSc1nc(-c2ccc(F)cc2)cs1)NC(=O)NCc1ccco1	-1%	8%	-11%	35µM*	-12%	/	/	?
O=C(O)CSc1nnc(Cc2ccccc2)n1Cc1ccccc1	-5%	1%	0%	1%	1%	12%	9%	/
CN(c1ccccc1)c1nc(N)c(C#N)c(CC#N)c1C#N	-4%	-5%	-2%	-15%	-11%	/	/	/
CN(C)c1ccc(-c2nc(NC3CCNCC3)c3ccccc3n2)cc1	?	/	?	?	?	/	/	20µM*
CCOc1ccc(NS(=O)(=O)c2ccc3[nH]c4c(c3c2)CCCCC4)cc1	/	/	/	/	-13%	/	/	/
O=C(O)CCc1ccc(-c2cccs2)n1CCc1ccccc1	?	?	1%	i	-19%	/	/	/
SMILES	KDM4E inh	PKM2 act	APEX1 inh	RECQ1 inh-1	BLM inh	RECQ1 inh conf	RECQ1 ADP FP	RECQ1 inh-2
O=C(NN1C(=O)/C(=C/C=C/c2ccco2)SC1=S)c1ccccc1O	13µM*	?	2µM*	2.5µM*	?	13µM*	14µM*	/
Cc1c(NC(=O)COC(=O)c2cc(-c3cccc4ccccc34)nc3ccccc23)c(=O)n(-c2ccccc2)n1C	i	-8%	-4%	?	-2%	/	/	?
COc1ccccc1-n1c(SCC(=O)Nc2cccc3ccccc23)nc(O)cc1=O	-23%	-3%	-6%	?	-18%	/	/	-12%
O=C(O)CN(CC(=O)O)Cc1cc2c(-c3ccccc3C(=O)O)c3cc(CN(CC(=O)O)CC(=O)O)c(=O)cc-3oc2cc1O	4µM*	/	/	28µM*	16µM*	112µM*	0.14µM*	/
COc1ccc(C2CC(=O)N3CN(Cc4ccco4)CSC3=C2C#N)cc1 (stereo not drawn)	-28%	1%	0%	-15%	-3%	/	/	/
COc1ccccc1CNC(=O)c1c[nH]c2ccc(S(=O)(=O)Nc3cc(C)cc(C)c3)cc2c1=O	/	/	/	/	-7%	/	/	/
COc1cccc(NC(=O)Nc2ccc3nc(N4CCN(C)CC4)cc(C)c3c2)c1	/	/	/	/	-22%	/	/	/
CCCc1nc2ccccc2c(C(=O)OCC(=O)Nc2c(C)n(C)n(-c3ccccc3)c2=O)c1CC	7%	10%	2%	-11%	1%	12%	14%	/
COc1ccccc1NC(=S)NC(=O)/C=C/c1ccco1	?	22%	?	?	-19%	/	/	?
Cc1ccc(N2C(=O)C3C(C2=O)C(C(=O)c2ccc(Cl)cc2)N2CCCC32)cc1 (stereo not drawn)	?	1%	10%	25µM*	-3%	/	/	-28%
O=C(/C=C/c1ccco1)N(Cc1ccc(F)cc1)C1CCS(=O)(=O)C1 (stereo not drawn)	-5%	-2%	12%	?	-5%	/	/	-4%
COc1ccc(NS(=O)(=O)c2ccc(O)c(NC(=O)c3ccc(S(=O)(=O)N4CCCCCC4)cc3)c2)cc1	14%	7%	3%	6%	-19%	-13%	10%	/
CC(=O)OCCCNc1cc(SCc2ccco2)c2nonc2c1[N+](=O)[O-]	-19%	?	?	?	-17%	/	/	/
COc1ccc(-c2noc(N(c3ccc(F)c(Cl)c3)c3nc(-c4ccc(OC)c(OC)c4)no3)n2)cc1OC	/	/	/	/	-7%	/	/	/
